# Records with an inconclusive call do not appear. Values without a mark were called inactive. The source made the active and inactive calls. The call rests on the fitted dose curve; in most records, active means well fitted inhibition curve with a large enough effect; inconclusive means small, poorly fitted or top-dose-only effect; inactive means flat fitted curve, though single readings scatter.
# Test system: CRL-7250
# Test: Cytotoxic Profiling of Annotated Libraries Using Quantitative High-Throughput Screening (AID 1296008); further: nearly all actives have a fitted effect of over 60% in size
# Conditions: Five cell lines viability, CellTiter-Glo ATP luminescence, 48-72 h; max response: stronger effect = lower value
# In short: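 Compounds were pin-transferred onto cells and incubated 48 or 72 hr at 37 degree Celsius, 95% humidity. CellTiter-Glo was added, plates sat 10 min at room temperature, then ATP-coupled luminescence was imaged as the viability read-out.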
# On the % scale 0 is the no-effect control and ±100 the full control effect; potency means the concentration at half of the fitted maximal effect.
Compound,max response [%],Potency,outcome
Cc1cc(C(N)=O)ccc1-n1c(CCC(=O)O)ccc1-c1ccc(-n2ccnc2)cc1,1.88,,
CC(=O)O[C@@H]1[C@@H](O)[C@H](C)O[C@@H](O[C@H]2[C@@H]3C=CO[C@@H](O[C@@H]4O[C@H](CO)[C@@H](O)[C@H](O)[C@H]4O)[C@@H]3[C@@]3(CO)O[C@@H]23)[C@@H]1OC(=O)/C=C/c1ccccc1,-1.26,,
COc1cc(Br)c(Nc2nc(-c3c(C)nc4ncccn34)cs2)c(Br)c1,,4.61 µM (active),
C=C1C[C@]23C[C@H]1CC[C@H]2[C@]1(C)CCC[C@@](C)(C(=O)O)[C@H]1[C@@H]3C(=O)O,,,inactive
CN(C)C/C=C/C(=O)Nc1cc2c(Nc3ccc(F)c(Cl)c3)ncnc2cc1OC1CCOC1 (centres undefined),,11.6 µM (active),
O=C(CCCCN1CCOCC1)Nc1ccc(-c2cccnc2)cc1,-12,,
CCC[C@@H]1O[C@@H]2C[C@H]3[C@@H]4CCC5=CC(=O)C=C[C@]5(C)[C@H]4[C@@H](O)C[C@]3(C)[C@]2(C(=O)CO)O1,0.403,,
O=C(O)COCCN1CCN([C@H](c2ccccc2)c2ccc(Cl)cc2)CC1,2.26,,
C[C@H](NC(c1cccc(C[P+](=O)O)c1)[C@H](C)O)c1ccc(Cl)c(Cl)c1 (some centres undefined),,,inactive
CC1(C)CC[C@]2(C(=O)O)CC[C@]3(C)C(=CCC4[C@@]5(C)CC[C@H](O[C@@H]6O[C@H](C(=O)O)[C@@H](O[C@@H]7OC[C@@H](O)[C@H](O)[C@H]7O)[C@H](O)[C@H]6O)C(C)(C)C5CC[C@]43C)C2C1O (some centres undefined),4.1,,
CC(=O)C12OC(C)(C)OC1CC1C3CCC4=CC(=O)C=CC4(C)C3(F)C(O)CC12C (centres undefined),-7.35,,
CC1(C)CCCC2(C)C=C(C(=O)O)C(O)CC12 (centres undefined),,,inactive
C/C=C/c1ccc2oc(-c3ccc(O)c(OC)c3)c(C)c2c1,-27.9,,
COc1c2c(c(C)c3c1C(=O)OC3)O[C@@]1(C)CCC3(C(C)(C)O)OC(=O)CC[C@]3(C)[C@H]1C2 (some centres undefined),-2.51,,
COc1ccc(Cl)c(Nc2nc3ccccc3nc2NS(=O)(=O)c2cccc(NC(=O)C(C)(C)N)c2)c1,-18.5,,
C=C1C(OC(=O)/C(C)=C\C)[C@@]23CCC4[C@@](C)(CCC[C@@]4(C)C(=O)O)C2CC[C@H]1C3OC(C)=O (some centres undefined),-2.82,,
CC(=O)OC1C(O)C2C(C)C3=CC(=O)OC3(O)CC2C2(C)CCCC(C)(CO)C12 (centres undefined),,,inactive
C[C@@H]1O[C@@H](O[C@H]2[C@H](O)[C@@H](O)[C@H](OC[C@H]3O[C@@H](OC(=O)[C@]45CCC(C)(C)C[C@H]4C4=CCC6[C@@]7(C)CC[C@H](O[C@@H]8OC[C@H](O)[C@H](O[C@@H]9O[C@H](CO)[C@@H](O)[C@H](O)[C@H]9O)[C@H]8O)[C@@](C)(CO)C7CC[C@@]6(C)[C@]4(C)CC5)[C@H](O)[C@@H](O)[C@@H]3O)O[C@@H]2CO)[C@H](O)[C@H](O)[C@H]1O (some centres undefined),,,inactive
C=CC1C(OC2OC(CO)C(O)C(O)C2O)OC=C2C(=O)N3C(C(=O)O)Cc4c([nH]c5ccccc45)C3CC21 (centres undefined),,,inactive
O=C1N=C(N2CCOCC2)CN1c1ccc(Cl)cc1,-3.02,,

Compound,max response [%],Potency,outcome
Cc1cc2c(F)c(Oc3ncnn4cc(OCC(C)O)c(C)c34)ccc2[nH]1 (centres undefined),-24.6,,
COc1cc(/C=C/C(=O)OC[C@H]2O[C@@](CO)(O[C@H]3O[C@H](CO)[C@@H](O)[C@H](O)[C@H]3O)[C@@H](OC(=O)/C=C/c3ccc(O)c(OC)c3)[C@@H]2O)ccc1O,-25.3,,
CC1=CC(=O)CC(C)(CO)C1(O)/C=C/C(C)O[C@@H]1O[C@H](CO)[C@@H](O)[C@H](O)[C@H]1O (some centres undefined),-0.153,,
OC[C@H]1O[C@@H](OCCc2ccccc2)[C@H](O[C@@H]2OC[C@](O)(CO)[C@H]2O)[C@@H](O)[C@@H]1O,-6.82,,
COc1ccc(/C=C/C(=O)O[C@H]2[C@H](O[C@H]3[C@@H]4C=CO[C@@H](O[C@@H]5O[C@H](CO)[C@@H](O)[C@H](O)[C@H]5O)[C@@H]4[C@@]4(CO)O[C@@H]34)O[C@@H](C)[C@H](O)[C@H]2OC(C)=O)cc1,3.12,,
COc1cc(O)c([C@@H](CC(=O)N2CC(C)CC(C)C2)c2ccc3c(c2)OCO3)c(OC)c1 (some centres undefined),-6.18,,
COc1cc2c3c(cc4ccccc4c3c1O)NC2=O,4.86,,
CC(C)=CCC[C@](C)(O[C@@H]1O[C@H](CO[C@@H]2O[C@H](CO)[C@@H](O)[C@H](O)[C@H]2O)[C@@H](O)[C@H](O)[C@H]1O)C1CC[C@]2(C)[C@@H]1[C@H](O)CC1[C@@]3(C)CC[C@H](O[C@@H]4O[C@H](CO)[C@@H](O)[C@H](O)[C@H]4O[C@@H]4O[C@H](CO)[C@@H](O)[C@H](O)[C@H]4O)C(C)(C)[C@@H]3CC[C@]12C (some centres undefined),-3.43,,
CC1(C)CC[C@]2(C(=O)O[C@@H]3O[C@H](CO)[C@@H](O)[C@H](O)[C@H]3O)CC[C@]3(C)C(=CCC4[C@@]5(C)CC[C@H](O[C@@H]6O[C@H](C(=O)O)[C@@H](O)[C@H](O)[C@H]6O)[C@@](C)(CO)C5CC[C@]43C)C2C1 (some centres undefined),1.86,,
COC(=O)C1=CO[C@@H](O[C@@H]2O[C@H](CO)[C@@H](O)[C@H](O)[C@H]2O)[C@H]2[C@@H]1CC(OC)O[C@@H]2C (some centres undefined),,,inactive
CC(=O)O[C@@H]1[C@H](O[C@@H]2O[C@@H](CO)[C@H](O)[C@H]2O)[C@@H](O[C@@H]2O[C@@H](C)[C@H](O[C@@H]3OC[C@@H](O)[C@H](O)[C@H]3O)[C@@H](O)[C@H]2O)[C@H](OC(=O)[C@]23CCC(C)(C)C[C@H]2C2=CCC4[C@@]5(C)CC[C@H](O[C@@H]6O[C@H](C(=O)O)[C@@H](O)[C@H](O)[C@H]6O[C@@H]6O[C@H](CO)[C@H](O)[C@H](O)[C@H]6O)[C@@](C)(C=O)C5CC[C@@]4(C)[C@]2(C)CC3)O[C@@H]1C (some centres undefined),,,inactive
Nc1ncnc2c1ncn2CCNCCCCCO,,,inactive
COC(=O)[C@@]1(c2ccc(C)cc2)C[C@H]1CN1CCC(O)(c2ccccc2)CC1,3.12,,
CC(C)c1nnc(-c2ccc(-c3ccccc3)nc2)n1-c1cccc2nonc12,-7.02,,
C=C1C(OC(C)=O)CCC2(C)CC3(OC)OC(=O)C(C)=C3CC12 (centres undefined),-3.85,,
CN(C)C/C=C/C(=O)Nc1cccc(C(=O)Nc2ccc(Nc3nccc(-c4cccnc4)n3)cc2)c1,,7.31 µM (active),
COc1c2c(c(C)c3c1C(=O)OC3)OC1(C)CC(O)C34OC(OC)(OC3(C)C)C(O)CC4(C)C1C2 (centres undefined),,,inactive
O=C(O)c1ccccc1NCCc1ccccc1,4.16,,
Cc1cn(C2C=CC(CO)O2)c(=O)[nH]c1=O (centres undefined),-8.63,,
